From PubChem BioAssay (Tox21)
Results filed as inconclusive are left out. Activity calls are given as the source filed them. Unless noted, the call rests on the fitted dose curve; in most records, active means well fitted curve in the direction sought with a large enough effect in the repeat runs; inconclusive means weak or mixed curves; inactive means no such curve, though single readings can be large; an effect the other way counts as inactive or inconclusive.

Legend:
[1] = biological target: Progesterone receptor (Homo sapiens) (UniProt P06401); assay: qHTS assay to identify small molecule agonists of the progesterone receptor (PR) signaling pathway (AID 1346784; calls by dose curve; further: nearly all actives have a fitted effect of over 30% in size)
Method in brief: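 Using charcoal-stripped serum (2%) to limit endogenous steroids, PR-UAS-bla HEK 293T cells received compounds for 16 hr at 37C after 6 hr plating; beta-lactamase FRET fluorescence was recorded following 2 hr substrate loading at room temperature.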

[2] = biological target: Progesterone receptor (Homo sapiens) (UniProt P06401); assay: qHTS assay to identify small molecule antagonists of the progesterone receptor (PR) signaling pathway (AID 1346795; active means well fitted inhibition curve with a large enough effect in the signal ratio in the repeat runs, not every such curve was filed as active; the % refers to the signal ratio)
Method in brief: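 Inhibition of R5020-induced (1 nM final) beta-lactamase reporter signal in PR-UAS-bla HEK293T cells was scored by FRET fluorescence after overnight (16 hr) compound treatment.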

[3] = qHTS assay to identify small molecule antagonists of the progesterone receptor (PR) signaling pathway - cell viability counter screen (AID 1346798); further: series mostly up to about 92 µM; nearly all actives have a fitted effect of over 50% in size
Method in brief: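 ATP content as viability readout: CellTiter-Glo luminescence, 30 min room temperature, in PR-UAS-bla HEK293T cells after 16 hr compound/R5020 treatment at 37C and 5% CO2.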

[4] = qHTS assay to identify small molecule agonists of the progesterone receptor (PR) signaling pathway - cell viability counter screen (AID 1346799; calls by dose curve; further: nearly all actives have a fitted effect of over 45% in size)
Method in brief: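 Cytotoxicity in PR-bla HEK293T cells: 16 h compound, 37C; CellTiter-Glo added post-FRET read; luminescence after 30 min RT.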

[5] = qHTS assay to identify small molecule antagonists of the TGF-beta/Smad signaling pathway - cell viability counter screen (AID 1346824); further: nearly all actives have a fitted effect of over 50% in size
Method in brief: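 SBE-bla HEK 293T cells were plated overnight at 37 C, then given compounds in DMSO plus TGF-beta1 (added as 0.25 ng/mL solution) for 5 hr. After the bla read, CellTiter-Glo was added to the same wells and luminescence read after 30 min at room temperature.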

[6] = qHTS assay to identify small molecule agonists of the TGF-beta/Smad signaling pathway - cell viability counter screen (AID 1346829); further: top concentration of the series differs between compounds; nearly all actives have a fitted effect of over 45% in size
Method in brief: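 SBE-bla HEK 293T cells plated overnight, compound exposure 5 hr at 37 C. Viability read in the same wells by CellTiter-Glo luminescence after 30 min at room temperature, following the beta-lactamase read.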

[7] = qHTS assay to identify small molecule agonists of the TGF-beta/Smad signaling pathway (AID 1346859; active means well fitted activation curve with a large enough effect in the signal ratio in the repeat runs, not every such curve was filed as active; the % refers to the signal ratio; further: series mostly up to about 77 µM)
Method in brief: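 Stable Smad binding element-beta-lactamase HEK 293T cells; 5 hr compound exposure at 37 C under 5% CO2; 2 hr room-temperature substrate step; fluorescence excited at 405 nm, collected at 460 nm and 530 nm.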

[8] = Human pregnane X receptor (PXR) small molecule agonists, qHTS cell viability counter screen (AID 1346977); further: nearly all actives have a fitted effect of over 50% in size
Method in brief: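 Readout is CellTiter-Fluor fluorescence from PXR-Luc HepG2 cells. Plated cells rested 5hr, then were treated with compounds for 24hr at 37C and 5% CO2, with reagent present during the last hour.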

[9] = biological target: Thyrotropin-releasing hormone receptor (Homo sapiens) (UniProt P34981); assay: qHTS assay to identify small molecule antagonists of the thyrotropin-releasing hormone receptor (TRHR) signaling pathway (AID 1346877; active means well fitted inhibition curve with a large enough effect in the repeat runs, not every such curve was filed as active; further: series mostly up to about 51 µM)
Method in brief: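 Calcium signal in dye-loaded TRHR/HEK293 cells; compounds added 5 min before TRH (1 nM final); fluorescence monitored 3 min at 1 s steps.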

[10] = biological target: Thyrotropin-releasing hormone receptor (Homo sapiens) (UniProt P34981); assay: qHTS assay to identify small molecule agonists of the thyrotropin-releasing hormone receptor (TRHR) signaling pathway (AID 1346891; calls by dose curve;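 further: HEK293 cells expressing TRHR with calcium dye readout; series mostly up to about 58 µM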)
Method in brief: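 In 1536-format, 1500 TRHR-Hek293 cells per well grew 18 h, took up calcium dye for 2 h at 37 °C, received compound, and were read kinetically; 15-point titrations, triplicates.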
On the % scale 0 is the no-effect control and ±100 the full control effect.

Progesterone receptor (Homo sapiens), sequence (P06401 whole entry, looked up): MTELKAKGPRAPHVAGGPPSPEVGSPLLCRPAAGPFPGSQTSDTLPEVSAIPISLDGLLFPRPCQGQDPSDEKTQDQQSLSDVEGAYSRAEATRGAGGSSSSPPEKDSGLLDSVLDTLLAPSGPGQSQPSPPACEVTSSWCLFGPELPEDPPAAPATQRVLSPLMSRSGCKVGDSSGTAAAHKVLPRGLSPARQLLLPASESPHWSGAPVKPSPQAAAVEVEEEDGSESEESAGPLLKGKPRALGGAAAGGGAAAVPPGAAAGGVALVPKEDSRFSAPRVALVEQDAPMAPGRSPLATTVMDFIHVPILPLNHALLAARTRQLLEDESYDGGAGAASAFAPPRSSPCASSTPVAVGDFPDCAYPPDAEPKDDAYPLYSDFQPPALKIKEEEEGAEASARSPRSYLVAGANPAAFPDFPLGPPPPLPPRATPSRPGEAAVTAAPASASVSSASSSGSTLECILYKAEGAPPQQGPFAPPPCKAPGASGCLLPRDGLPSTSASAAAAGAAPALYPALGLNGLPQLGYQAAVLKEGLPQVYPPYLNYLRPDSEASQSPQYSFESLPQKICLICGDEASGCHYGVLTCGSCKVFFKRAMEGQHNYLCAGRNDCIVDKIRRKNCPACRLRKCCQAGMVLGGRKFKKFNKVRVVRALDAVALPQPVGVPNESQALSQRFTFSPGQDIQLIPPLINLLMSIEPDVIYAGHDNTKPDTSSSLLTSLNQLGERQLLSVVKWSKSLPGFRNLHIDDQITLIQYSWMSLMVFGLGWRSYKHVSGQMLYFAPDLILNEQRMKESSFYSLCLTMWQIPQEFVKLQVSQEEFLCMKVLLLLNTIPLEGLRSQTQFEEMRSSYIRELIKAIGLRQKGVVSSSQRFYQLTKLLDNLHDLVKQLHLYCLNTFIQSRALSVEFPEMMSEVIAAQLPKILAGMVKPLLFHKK
Thyrotropin-releasing hormone receptor (Homo sapiens), sequence (P34981 whole entry, looked up): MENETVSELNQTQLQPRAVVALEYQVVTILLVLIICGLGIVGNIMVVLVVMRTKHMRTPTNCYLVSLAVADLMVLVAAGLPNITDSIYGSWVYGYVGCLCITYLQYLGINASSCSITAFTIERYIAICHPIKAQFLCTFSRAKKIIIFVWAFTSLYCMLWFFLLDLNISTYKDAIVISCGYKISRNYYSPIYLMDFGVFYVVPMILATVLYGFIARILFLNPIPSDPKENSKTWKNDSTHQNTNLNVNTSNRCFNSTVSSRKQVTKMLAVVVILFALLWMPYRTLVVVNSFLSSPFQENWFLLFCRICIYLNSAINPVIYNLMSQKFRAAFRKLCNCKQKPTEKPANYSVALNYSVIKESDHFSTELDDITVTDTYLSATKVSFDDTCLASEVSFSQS

Cc1ccsc1C(=CCCN1CCC[C@@H](C(=O)O)C1)c1sccc1C
inactive: Potency [1] | Potency [2] | Potency [3] | Potency [4] | outcome [5] | outcome [6] | outcome [7] | Potency [8]

Cc1cc(S(=O)(=O)O)c(N)cc1Cl
inactive: Potency [1] | Potency [2] | Potency [3] | Potency [4] | outcome [5] | outcome [6] | outcome [9] | Potency [10]

CC1(C)S[C@@H]2[C@H](NC(=O)C(C(=O)O)c3ccccc3)C(=O)N2[C@H]1C(=O)O (some centres undefined)
inactive: Potency [1] | Potency [2] | Potency [3] | Potency [4] | outcome [5] | outcome [7] | outcome [9] | Potency [10] | Potency [8]

Cc1onc(-c2ccccc2)c1C(=O)Cl
inactive: Potency [1] | Potency [2] | Potency [3] | Potency [4] | outcome [5] | outcome [7] | outcome [9] | Potency [10] | Potency [8]

COC(=O)c1ccc2cc(C(=O)OC)ccc2c1
inactive: activation [1] 2.44% [at 19 µM] | activity change, negative = inhibition [2] -25.1% [at 18.9 µM] | Potency [3] | activity change, negative = cytotoxicity [4] -2.9% [at 19 µM] | viability change, negative = cytotoxic [5] 0.743% [at 15.8 µM] | activity change, negative = cytotoxicity [6] 8.9% [at 15.8 µM] | activation [7] 0.192% [at 15.8 µM] | activity change, negative = cytotoxicity [8] 6.1% [at 19 µM]

OC[C@H]1O[C@@H](O[C@H]2[C@H](O)[C@@H](O)[C@H](O)O[C@@H]2CO)[C@H](O)[C@@H](O)[C@H]1O
inactive: Potency [1] | Potency [2] | Potency [3] | Potency [4] | outcome [5] | outcome [7] | outcome [9] | Potency [10]

C=CCCCCCCCCO
inactive: Potency [1] | Potency [2] | Potency [3] | Potency [4] | outcome [5] | outcome [6] | outcome [9] | Potency [10] | Potency [8]

CCC(=O)Nc1ccc(O)cc1
inactive: Potency [1] | Potency [2] | Potency [3] | Potency [4] | outcome [5] | outcome [6] | outcome [9] | Potency [10]

CC(C)C1=CC2=CC[C@@H]3[C@](C)(CCC[C@@]3(C)C(=O)O)[C@H]2CC1
inactive: Potency [1] | Potency [2] | Potency [3] | Potency [4] | outcome [5] | outcome [6] | outcome [9] | Potency [10]

O=C1CCCCC1C1CCCCC1 (centres undefined)
inactive: Potency [1] | Potency [2] | Potency [3] | Potency [4] | outcome [5] | outcome [6] | outcome [9] | Potency [10] | Potency [8]

CCN(CC)CCNC(=O)COc1ccc(Cl)cc1
inactive: Potency [1] | Potency [2] | Potency [3] | Potency [4] | outcome [5] | outcome [6] | outcome [9] | Potency [10] | Potency [8]

CCCCC1CCC(=O)O1 (centres undefined)
inactive: Potency [1] | Potency [2] | Potency [3] | Potency [4] | outcome [5] | outcome [6] | outcome [9] | Potency [10] | Potency [8]

CCOC(=O)[C@H](CCc1ccccc1)N[C@@H](C)C(=O)N1Cc2cc(OC)c(OC)cc2C[C@H]1C(=O)O
inactive: Potency [1] | Potency [2] | Potency [3] | Potency [4] | outcome [5] | outcome [6] | outcome [7] | outcome [9] | Potency [10] | Potency [8]

NS(=O)(=O)c1cc(-c2nn[nH]n2)c(NCc2cccs2)cc1Cl
inactive: Potency [1] | Potency [2] | Potency [3] | Potency [4] | outcome [5] | outcome [6] | outcome [7] | outcome [9] | Potency [10] | Potency [8]

C[C@@H](N)C(=O)O
inactive: Potency [1] | Potency [2] | Potency [3] | Potency [4] | outcome [5] | outcome [6] | Potency [8]

CCOC(=O)COc1ccc2c(c1)CC(NCC(O)c1cccc(Cl)c1)CC2 (centres undefined)
inactive: Potency [1] | Potency [2] | Potency [3] | Potency [4] | outcome [5] | outcome [7] | outcome [9]

Nc1ccc2ccccc2c1S(=O)(=O)O
inactive: Potency [1] | Potency [2] | Potency [3] | Potency [4] | outcome [5] | outcome [6] | outcome [7] | outcome [9] | Potency [10] | Potency [8]

Cc1cc(NS(=O)(=O)c2ccc(N)cc2)nc(C)n1
inactive: Potency [1] | Potency [2] | Potency [3] | Potency [4] | outcome [5] | outcome [6] | outcome [9] | Potency [10] | Potency [8]

FC(F)(F)c1ccccc1
inactive: Potency [1] | Potency [2] | Potency [3] | Potency [4] | outcome [5] | outcome [6] | outcome [7] | outcome [9] | Potency [10] | Potency [8]

CCCN(CCC)C(=O)C(CCC(=O)O)NC(=O)c1ccccc1 (centres undefined)
inactive: Potency [1] | Potency [2] | Potency [3] | Potency [4] | outcome [5] | outcome [6] | outcome [9] | Potency [10] | Potency [8]

CCNCCO
inactive: Potency [1] | Potency [2] | Potency [3] | Potency [4] | outcome [5] | outcome [6] | outcome [9] | Potency [10] | Potency [8]

Cc1cn([C@@H]2O[C@H](CO)[C@@H](O)[C@@H]2F)c(=O)[nH]c1=O
inactive: Potency [1] | Potency [2] | Potency [3] | Potency [4] | outcome [5] | outcome [6] | outcome [7] | outcome [9] | Potency [10] | Potency [8]

CN1CCC[C@@H]1Cc1c[nH]c2ccc(CCS(=O)(=O)c3ccccc3)cc12
inactive: Potency [1] | Potency [2] | Potency [3] | Potency [4] | outcome [5] | outcome [7] | outcome [9] | Potency [10]

CCCCNc1ccc(C(=O)OCCN(CC)CC)cc1
inactive: Potency [1] | Potency [2] | Potency [3] | Potency [4] | outcome [5] | outcome [7] | outcome [9] | Potency [10] | Potency [8]

O=[N+]([O-])c1nccn1CO[C@@H](CO)[C@H](O)CO
inactive: Potency [1] | Potency [2] | Potency [3] | Potency [4] | outcome [5] | outcome [6] | outcome [9] | Potency [10] | Potency [8]
